A short description of the assay: qHTS for characterization and localization of zebrafish homologs of the human ABCB1 multidrug transporter: empty vector transfected cells. The conditions noted are these: empty vector transfected control cells, CellTiter-Glo luminescence viability, 72 h. From the text: The zebrafish has emerged as a potential model to study the blood-brain barrier (BBB) given its similarities with mammalian systems. However, little information has been available with regard to homologous ATP-binding cassette transporters expressed at the zebrafish BBB. Two transporters that are highly expressed at the human BBB are P-glycoprotein (P-gp, encoded by the ABCB1 gene) and ABCG2 (encoded by the ABCG2 gene). In this study, we focus on characterization of P-gp homologs in the zebrafish, which has two genes that are homologous to human ABCB1 - abcb4 and abcb5. We generated stably-transfected cell lines to determine their substrate specificities. […] Zebrafish abcb4 also colocalized with claudin 5 expression in brain endothelial cells.
A high-throughput screen was performed as previously described on empty vector transfected cells, P-gp-overexpressing MDR-19 cells and cells transfected with full-length zebrafish abcb4 (ZF Abcb4) or abcb5 (ZF Abcb5). Briefly, cells were plated into 1536-well plates at a density of 500 cells/well in 5 uL media. P-gp substrate compounds (approximately 90) selected from our previous study were then added at varying concentrations using a 1536-head pin tool (Kalypsis, San Diego, CA) and plates were incubated at 37C in 5% CO2 for 72 h. CellTiter-Glo reagent (Promega) was dispensed into the wells, incubated for 5 min and luminescence was read on a ViewLux instrument (Perkin-Elmer).
Cytotoxic compounds were defined as those that yielded a curve class of -1.1, -1.2, -2.1, -2.2, -2.3, or -2.4, a maximum response of >50% and an AC50 of < 10 uM. All compounds from screening analysis were tested in Vector (empty vector control), MDR-19 (P-gp overexpressing), zebrafish abcb4 (ZF Abcb4) and abcb5 (ZF Abcb5) expression cell lines.
1. Tobie D Lee, Olivia W Lee, Kyle R Brimacombe, Lu Chen, Rajarshi Guha, Sabrina Lusvarghi, Bethilehem G Tebase, Carleen Klumpp-Thomas, Robert W Robey, Suresh V Ambudkar, Min Shen, Michael M Gottesman, Matthew D Hall. A High-Throughput Screen of a Library of Therapeutics Identifies Cytotoxic Substrates of P-glycoprotein. […]

Records with an inconclusive call do not appear. Active and inactive are the calls of the source. The call rests on the fitted dose curve; in most records, active means well fitted inhibition curve with a large enough effect; inconclusive means small, poorly fitted or top-dose-only effect; inactive means flat fitted curve, though single readings scatter. Starred links: 1 amine or outer side, 2 acyl side, 3 side chain; linkers in the order of their positions; H or OH if unused. Non-standard residues stand in square brackets, D forms with d. Residues, ends and D or L forms follow the SMILES beside them. X1 = O=C([C@@H](CC(O)CCl)O[*:1])[*:2]; aIle = CC[C@@H](C)[C@H](N)C(=O)O; NMeV = CN[C@H](C(=O)O)C(C)C; NMeA = CN[C@@H](C)C(=O)O; βAla = NCCC(=O)O

Consider `CC[C@@H](C)[C@@H]1NC(=O)[C@@H]2CCCN2C(=O)[C@@H](CC(O)CCl)OC(=O)CCNC(=O)[C@H](C)N(C)C(=O)[C@H](C(C)C)N(C)C1=O` (stereo partly drawn) (cyclo([NMeA][βAla][X1]P[aIle][NMeV])), for which the Potency was 1390 nM (active). As for `C=CCON=C(C[C@H]1O[C@@H]2O[C@]3(C)CC[C@@H]4[C@H](C)CC[C@@H]([C@H]1C)[C@@]24OO3)[C@H]1O[C@@H]2O[C@]3(C)CC[C@H]4[C@H](C)CC[C@@H]([C@@H]1C)[C@@]24OO3`, the figure is 187 nM (active).

As to `C[C@@H]1[C@@H](CC(C[C@H]2O[C@@H]3O[C@]4(C)CC[C@@H]5[C@H](C)CC[C@@H]([C@H]2C)[C@@]35OO4)C[S+](=O)([O-])c2ccc(COC(=O)N(C)C)cc2)O[C@@H]2O[C@]3(C)CC[C@H]4[C@H](C)CC[C@@H]1[C@@]24OO3` (stereo partly drawn), the Potency was 264 nM (active).

The values are drawn from PubChem BioAssay AID1508637 (National Center for Advancing Translational Sciences (NCATS), 2021).
